The results in this text go back to paper PMC4552634, “A New Set of Chemical Starting Points with Plasmodium falciparum Transmission-Blocking Potential for Antimalarial Drug Discovery” (PLoS ONE, 2015).

In the experiment the test system is P. falciparum stage V gametocytes. Also noted: BacTiter-Glo ATP luminescence viability of purified stage V gametocytes in 384-well plates, per cent inhibition versus DMSO. The conditions noted are these: 48 h, 5 µM, inhibitor.

The structures appear in SMILES notation. Read-outs that look alike come from different tables or passages of the source. Hit rate of the full screen: of about 13,000 compounds, about 3,200 (25%) showed an effect of 50% or more. Some of the results follow.

Take `N=C(N)NN=CC(=O)Nc1ccc(C(F)(F)F)cc1` [TCMDC-137560]: the “% Inhibition” value was 10.99%.
On the same count and under the same terms, for `CCOc1cc(C)ccc1N1CCN(CCCCNC(=O)c2ccc(NC(=O)c3ccc(Cl)cc3)cc2)CC1` [TCMDC-138523] the value was 2.314%; for `CCCCc1ccc2[nH]c(NC(=O)OC)nc2c1` [TCMDC-131798], -12.96%.
On the same count and under the same terms, the result for `Cc1cc(=O)oc2c1ccc1oc(C(O)c3ccc(Cl)cc3)c(C)c12` (stereo not drawn) [TCMDC-123999] reads -9.04%.
With `CCOc1ccc(-c2noc(-c3c[nH]c4ccccc4c3=O)n2)cc1` [TCMDC-125156], the “% Inhibition” value was 27.36%.
For the molecule `CN1CCC(N2CCC(Oc3cccc(C(=O)NCCCC4CCCC4)c3)CC2)CC1` [TCMDC-124677], the “% Inhibition” value turned out to be 58.06%.
The same measure, in the same setting: the result for `CC(C)[C@H](NC(=O)c1c(F)cccc1F)C(=O)Nc1ccc(Cc2nc3ccccc3s2)cc1` [TCMDC-125031] reads 63.22%.
With `O=C(Nc1cccc(CN2CCCN(Cc3ccc(O)cc3)CC2)c1)c1ccc(-c2ccccc2)cc1` [TCMDC-141850], the “% Inhibition” value is recorded as 69.39%.
The same measure, in the same setting: for `CCCc1cc(C)ccc1OCCCON1C(N)=NC(N)=NC1(C)C` [TCMDC-131320] the value was 40.89%; for `COc1ccc(OCCCON2C(N)=NC(N)=NC2(C)C)cc1` [TCMDC-131727], -17.37%; for `O=C(Nc1ccnc(N2CC3CC2CN3Cc2cccc(O)c2)c1)c1ccc(F)cc1` (stereo not drawn) [TCMDC-134956], -60.26%.
For the molecule `CCCc1cc(OC)c(C[C@@H]2c3cc(O)c(Cl)cc3CCN2C)cc1OC` [TCMDC-138128], the “% Inhibition” value is -6.481%.
In the case of `CN(Cc1ccccc1)C1CCN(c2cc(NC(=O)c3cccc(F)c3)ccn2)CC1` [TCMDC-135000], the “% Inhibition” value amounted to -5.844%.
As for `CCn1c(C)cc(C=C2SC(=Nc3ccccc3)NC2=O)c1C` [TCMDC-124456], the “% Inhibition” value is -43.68%.
As to `COc1ccc(-c2cc(C(=O)Nc3ccc4nc(-c5ccccc5)[nH]c4c3)[nH]n2)cc1` [TCMDC-134399], the “% Inhibition” value was -1.351%.
In the case of `c1ccc(CNCc2cccc(-c3cccc(-c4nc5ccccc5[nH]4)c3)c2)cc1` [TCMDC-132698], the “% Inhibition” value was -20.89%.
On the same count and under the same terms, the result for `CN1Cc2cc(NC(=O)/C=C/c3ccccc3Cl)ccc2C(C)(C)C1` [TCMDC-139315] reads 78.19%.
In the case of `O=C(Nc1cccnc1)c1cc(-c2cc(Cl)ccc2O)n[nH]1` [TCMDC-125322], the “% Inhibition” value was -15.69%.
Regarding `Cc1nc2ccc3ccc(CNc4ccc5c(c4)CN([C@@H](CCC(=O)O)C(=O)O)C5=O)cc3c2c(=O)[nH]1` [TCMDC-131928], the “% Inhibition” value was 20.65%.
Take `Cc1noc(C)c1-c1cccc(CNCc2cccc(-c3ccc(-c4nc5cc(C(F)(F)F)ccc5[nH]4)s3)c2)c1.O=C(O)C(F)(F)F` [TCMDC-133055]: the “% Inhibition” value was 0.7472%.
On to `c1ccc2[nH]c(Nc3ccc(Nc4nc5ccccc5[nH]4)cc3)nc2c1` [TCMDC-131951], for which the “% Inhibition” value is given as -2.479%.
Still for that read-out and setting: the result for `O=C(Nc1cccc(-c2ccc(-c3nc4ccc(F)cc4[nH]3)cc2)c1)c1ccncc1` [TCMDC-136961] reads -22.91%; that for `Cc1cc(N[C@@H](Cc2ccccc2)C(=O)NCc2cccs2)nc(NCCc2cccnc2)n1` [TCMDC-134819], 56.43%.
As for `Oc1cc(-c2nc(-c3ccccc3)[nH]c2-c2ccncc2)ccc1Cl` [TCMDC-139660], the “% Inhibition” value was found to be -47.58%.
Turning to `Cc1cc(NCCC(=O)NCCOc2ccccc2)nc(NCCc2ccccc2)n1` [TCMDC-134771], the “% Inhibition” value was found to be 71.03%.
In the case of `CCN(C(=O)CSc1cc(C)c2cc(C)cc(C)c2n1)C1CCS(=O)(=O)C1` (stereo not drawn) [TCMDC-123568], the “% Inhibition” value came out at -6.938%.
`S=C(Nc1ccc2c(c1)OCCO2)NC1CCC(CN2CCC(c3c[nH]c4ccccc34)CC2)CC1` (stereo not drawn) [TCMDC-140205]: for the setting “% Inhibition”, the “% Inhibition” value is listed as -9.163%.
Consider `COc1ccc(Nc2nc(NCc3ccc(-n4ccnc4)cc3)cc(-c3ccc(OC)cc3)n2)cc1` [TCMDC-134025], for which the “% Inhibition” value is on record as -3.76%.
As to `Cc1nc(-c2nc(NCc3ccncc3)ncc2-c2ccsc2)sc1C` [TCMDC-125359], the “% Inhibition” value is 15.84%.
With `COC(=O)c1sccc1NC(=S)NC1CCC(CN2CCC(c3c[nH]c4ccccc34)CC2)CC1` (stereo not drawn) [TCMDC-140202], the “% Inhibition” value (% Inhibition) was determined as 68.17%.
Turning to `COC(=O)c1sccc1NC(=S)NC1CCC(CN2CCC(c3c[nH]c4ccccc34)CC2)CC1` (stereo not drawn) [TCMDC-140184], the “% Inhibition” value (% Inhibition) came to 87.69%.
Consider `S=C(Nc1ccc2c(c1)OCCO2)NC1CCC(CN2CCC(c3c[nH]c4ccccc34)CC2)CC1` (stereo not drawn) [TCMDC-140187], for which, under “% Inhibition”, the “% Inhibition” value turned out to be 28.79%.
On to `COc1cccc2c1CCN(CCN1CCC(NC(=O)c3ccc(-c4cccc(Cl)c4Cl)cc3)CC1)C2` [TCMDC-135476], for which the “% Inhibition” value amounted to 76.97%.
Still for that read-out and setting: the result for `N=c1c(C(=O)NCc2ccccc2)cc2c(=O)n3ccccc3nc2n1CCc1ccccc1` [TCMDC-124378] reads 0.2894%; that for `COCCN1CCC(C(=O)NCC(C)(C)c2nc(-c3ccc(Br)c(O)c3)c(-c3ccncc3)[nH]2)CC1` [TCMDC-140792], 8.912%; that for `NC(=O)c1sc(-n2cnc3ccc(OCC4CCNCC4)cc32)cc1OCc1ccccc1C(F)(F)F` [TCMDC-135173], 107%.
